KDM4E inh: blocks human JMJD2E demethylase activity; JMJD2E catalytic domain, FDH-coupled NADH fluorescence (FDH is formaldehyde dehydrogenase); Potency, µM (series often up to 57.1 µM), inactives show top-dose activity change, negative = inhibition, most hits filed as inhibitors; 230,000 tested, 1.6% active; AID 2147; active means well fitted inhibition curve with a large enough effect, not every such curve was filed as active; inconclusive means small, poorly fitted or top-dose-only effect, or another doubt; inactive means no such curve, though single readings can be large or run the other way;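 further: 0% = wells with enzyme and -100% = buffer wells without enzyme; nearly all actives have a fitted effect of over 50% in size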
Sfp PPTase inh: Sfp phosphopantetheinyl transferase inhibition; Potency, µM, for inactives: largest response in the series, negative = inhibition, usual class: inhibitors; Biochemical Sfp PPTase activity, qHTS; 310,000 tested, 3.5% active;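 further: the enzyme is Sfp with the accession as filed and its product quenches rhodamine fluorescence; 0% = enzyme reaction without inhibitor and -100% = no enzyme wells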
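Fluorescence-quenching assay: 15 nM Sfp-PPTase preincubated 15 min at room temperature with compound, then 5 uM rhodamine-CoA and 12.5 uM BHQ-2-labelled YbbR peptide added. Fluorescence (ex 525/em 598 nm) read at start and after 30 min; difference gives rate.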
KAT2A inh: blocks human GCN5L2 histone acetyltransferase; Q92830; Potency, µM (series often up to 58.9 µM), for the others: at the top dose activity change, negative = inhibition, hits mostly inhibitors; GCN5L2 HAT assay, ThioGlo1 CoA-SH fluorescence; 390,000 tested, 0.21% active; AID 504327; further: on the % scale 0 is the no-effect control and ±100 the full control effect
Target sequence (Q92830 whole entry, looked up): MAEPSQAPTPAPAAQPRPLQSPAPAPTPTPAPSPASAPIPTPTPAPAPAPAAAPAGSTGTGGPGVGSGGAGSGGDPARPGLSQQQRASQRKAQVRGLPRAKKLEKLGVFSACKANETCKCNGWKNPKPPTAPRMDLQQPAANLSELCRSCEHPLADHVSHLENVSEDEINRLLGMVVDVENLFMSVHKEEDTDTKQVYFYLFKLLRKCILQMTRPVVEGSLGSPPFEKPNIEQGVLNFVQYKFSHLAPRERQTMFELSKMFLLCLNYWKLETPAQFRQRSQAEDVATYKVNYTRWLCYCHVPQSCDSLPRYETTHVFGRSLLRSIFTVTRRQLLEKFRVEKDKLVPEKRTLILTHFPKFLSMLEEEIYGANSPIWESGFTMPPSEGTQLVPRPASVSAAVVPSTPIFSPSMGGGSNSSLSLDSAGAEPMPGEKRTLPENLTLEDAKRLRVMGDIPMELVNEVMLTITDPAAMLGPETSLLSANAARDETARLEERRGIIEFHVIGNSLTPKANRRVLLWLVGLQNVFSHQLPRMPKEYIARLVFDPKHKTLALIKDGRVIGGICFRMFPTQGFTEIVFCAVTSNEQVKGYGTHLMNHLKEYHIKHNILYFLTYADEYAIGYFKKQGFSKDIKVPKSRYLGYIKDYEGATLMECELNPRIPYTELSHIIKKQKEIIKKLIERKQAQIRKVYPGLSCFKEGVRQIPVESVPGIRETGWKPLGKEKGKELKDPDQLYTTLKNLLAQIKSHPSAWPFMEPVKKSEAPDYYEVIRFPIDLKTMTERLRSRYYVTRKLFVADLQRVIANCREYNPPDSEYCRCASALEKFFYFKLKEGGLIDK
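Enzyme at 20nM final was mixed with library compounds for 15 min at room temperature. Peptide H3(1-25) at 75uM, acetyl-CoA at 70uM and ThioGlo1 at 50uM were then added. Plates were read immediately and after 20 min (Ex340nm/Em540nm).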
NPSR antag: neuropeptide S receptor (human) antagonism, cAMP; Q6W5P4; CHO-NPSR cells, cAMP TR-FRET, antagonist mode; Potency, µM (top dose mostly 38.3 µM), inactives show at the top dose activity change, negative = inhibition, most hits filed as inhibitors; 220,000 tested, 1% active; AID 1461; further: on the % scale 0 is the no-effect control and ±100 the full control effect; nearly all actives have a fitted effect of over 50% in size
Epigenetic reg: derepresses silenced GFP reporter in murine cells; Potency, µM (titrated, usually from 53.9 µM), for the others: at the top dose GFP activation, actives largely listed as activators; murine LDR cells, GFP reporter derepression, 30 h; 280,000 tested, 0.2% active; further: % of control where 0% means no effect; nearly all actives have a fitted effect of over 60% in size
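GFP-positive cell count by laser-scanning cytometry (objects 20–120 um) after 30 h, 37 C compound exposure of murine LDR cells; reporter is CMV-GFP integrated at a silenced locus, inducible by HDAC or DNMT inhibitors.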
IMPase Li cell: IMPase inhibition in cells with lithium potentiation; CHO-M1 cells, IP1 TR-FRET (IP-One), carbachol + lithium; Potency, µM (top dose mostly 59.4 µM), for inactives: at the highest dose activity, negative = IMPase inhibition, actives largely listed as inhibitors; 210,000 tested, 0.35% active; AID 1457;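 further: IP1 builds up when IMPase is blocked and the TR-FRET signal falls; plate controls were basal vehicle for no effect and high inhibitor control for full effect; nearly all actives have a fitted effect of over 50% in size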
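Concentration–response in CHO-M1 cells, lithium-potentiated; 30 min at 37C. IP1 detected by competitive TR-FRET after 10 min lysis at RT. Hill-fitted AC50.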
* hit, by the source's call; ? = inconclusive; / = no result given; ! = a repeat was not active; [ ] = another dose, or the depositor's remark. Rows were chosen to be rich in hits. Some 3.6% of all compounds tested hit in one or more screens of this group. Unless noted, the call rests on the fitted dose curve; in most records, active means well fitted curve in the direction sought with a large enough effect; inconclusive means small, poorly fitted or top-dose-only effect, or another doubt; inactive means no such curve, though single readings can be large; an effect the other way counts as inactive or inconclusive. Potency means the concentration at half of the fitted maximal effect.

SMILES | KDM4E inh | Sfp PPTase inh | KAT2A inh | NPSR antag | Epigenetic reg | IMPase Li cell
O=C(CSc1nnc(C2CC2)n1Cc1ccccc1)c1ccc(S(=O)(=O)N2CCOCC2)cc1 | -7.7% | 12.6µM* | -23.2% | 4.5%[46.1 µM] | 2.4% | 17.4%[38.3 µM]
NNC(=O)CSc1c(-c2ccccc2)c2cc(Cl)ccc2[nH]c1=O | / | 5.0% | -0.8% | / | / | /
CC(C)Cc1nc2sc3c(=O)[nH]cnc3c2c2c1CCC2 | 6.5% | 22.9% | -5.0% | -22.3% | 4.0% | 10µM*
CCN(CC)C(=O)N1CCN(C)CC1 | 25.1µM*! | -9.5% | 2.1% | 10.4% | 0.0% | 14.2%
N#Cc1cccc(-c2nccc(-n3ccnc3)n2)c1 | / | 50.1µM* | -18.6% | / | / | -10.6%
CCC(C)(C)n1nnnc1C(c1ccc(O)cc1)N1CCc2ccccc2C1 (stereo unspecified) | -6.0% | 14.1µM* | 3.2% | 3.4% | 4.7% | 11.0%
N=C(N)SCc1nc2ccccc2c(=O)n1-c1ccccc1 | ? | 50.1µM* | -11.8% | 33.7% | 0.0% | 3.4%
CN(Cc1ccccc1)C(=O)[C@H](Cc1ccc2ccccc2c1)NC(=O)[C@@H]1CCCN1C(=O)Nc1ccccc1[N+](=O)[O-] | / | 9.0% | 2.6% | / | -4.6% | 14.1%
Cn1cnc(S(=O)(=O)Nc2ccccc2N2CCOCC2)c1 | -1.8% | -2.8% | 1.4% | -9.7% | -1.3% | /
CCOC(=O)c1c(NC(=O)CC)sc(C(C)=O)c1C | -5.4% | 39.8µM* | -4.0% | -13.4%[46.1 µM] | -2.4% | -6.9%[38.3 µM]
O=C(COc1ccc(F)cc1)Nc1ccccc1OCc1cc(=O)n2ccccc2n1 | / | / | -6.7% | / | -1.1% | /
O=C(CN1CCN(c2ccc(F)cc2)CC1)Nc1nnc(-c2ccccc2)s1 | 0.7% | 17.1% | -8.0% | 9.7%[46.1 µM] | -1.0% | 11.2µM*
Cc1oc(-c2cccc(Cl)c2)nc1CS(=O)(=O)CC(=O)NC(C)CCc1ccccc1 (stereo unspecified) | / | / | -9.1% | / | 5.0% | /
COc1ccc(-c2nc3c(c4c2C[C@H](c2ccccc2)OC4)CN(S(=O)(=O)c2ccc(C)cc2)CC3)c(C)c1 | 9.4%[11.4 µM] | -3.4% | / | / | / | 3.5%
COc1ccc(Cc2ccc3[nH]c(=O)cc(C)c3c2)cc1S(=O)(=O)O | / | / | / | / | / | -14.4%
Cc1ccc(NC(=O)CN2C(=O)N/C(=C/c3ccccc3OCc3cccc(C(=O)O)c3)C2=O)cc1 | / | 89.1µM* | ? | / | / | /
CCCCC[C@H](O)/C=C/C=C/C/C=C\CCCC(=O)O | -1.2% | -5.1% | / | / | -0.3% | 1.2%
COc1cc(/C=C/C(=O)O)ccc1OCc1ccccc1C#N | -6.0% | -17.9% | -1.5% | -19.5% | 2.1% | 1.6%
COc1ccc(CCn2c(Br)nc3c2c(=O)[nH]c(=O)n3C)cc1 | 5.5% | 4.8% | -11.9% | -1.0%[46.1 µM] | 0.1% | -0.1%[38.3 µM]
COc1cc(/C=C2\SC(c3ccc(C)cc3)=NC2=O)cc(OC)c1OC | -8.2% | ? | -13.8% | -21.4%[46.1 µM] | -3.4% | -2.2%
Cn1c2ccccc2c2cc(C(=O)N3CCOCC3)sc21 | ? | 44.7µM* | -3.4% | -5.0%[46.1 µM] | -3.2% | -13.8%[38.3 µM]
CN1CCN(C(c2ccc(C(F)(F)F)cc2)c2ccc3cccnc3c2O)CC1 (stereo unspecified) | / | -2.4% | -1.5% | / | / | /
CO[C@@H](CCOCc1ccccc1)C[C@H]1O[C@H](C(=O)OC(C)C)C=C[C@@H]1C | 2.6% | 8.8% | / | / | 0.8% | 13.7%
S=c1[nH]nc(-c2n[nH]c3c2CCC3)n1/N=C/C=C/c1ccco1 | 28.2µM* | 11.2µM* | -27.6% | 6.1% | 0.5% | /
O=C(N/N=C/c1cc2c(cc1Br)OCO2)c1ccccn1 | ? | -8.6% | -0.3% | 6.7% | -0.9% | /
SMILES | KDM4E inh | Sfp PPTase inh | KAT2A inh | NPSR antag | Epigenetic reg | IMPase Li cell
C=C1c2cccc(O)c2C(O)=C2C(=O)[C@]3(O)C(O)=C(C(N)=O)C(=O)C(N(C)C)C3C(O)C12 (stereo partly specified) | 8.91µM* | -45.2% | 10µM* | / | 0.0% | 17.0%
O=C(Cn1cncn1)N/N=C/c1cc([N+](=O)[O-])ccc1O | 25.1µM* | 25.5% | -13.2% | -15.6% | -2.4% | /
CCCCn1c(=O)[nH]c(=O)c2c1nc(CN(C)Cc1cccc(OC)c1OC)n2CCC | / | 50.1µM* | -7.3% | / | / | /
Cc1cc(C)cc(O)c1 | / | / | / | / | / | -13.7%
O=C(Nc1ccccn1)Nc1cccs1 | 2.2% | 50.1µM* | -12.4%[0.501 µM] | -5.7%[46.1 µM] | 6.7% | 0.5%[38.3 µM]
CCN(CC)S(=O)(=O)c1cccc2cccnc12 | 10.8% | 20.6% | -2.8% | -3.8%[46.1 µM] | -4.4% | -4.9%[38.3 µM]
S=C1NC2=C(CCC/C2=C\c2ccc(Cl)cc2)C(c2ccc(Cl)cc2)N1 (stereo unspecified) | -6.8% | 7.94µM* | -0.7% | 37.1% | 1.5% | /
O=C1c2ccccc2C(=O)N1/N=C/c1ccc(O)c(O)c1 | 15.8µM* | -29.9% | -4.4% | -8.4% | 5.6% | 3.5%
CC1CN(Cc2c(O)ccc3c2oc(=O)c2ccccc23)CC(C)O1 (stereo unspecified) | 28.2µM* | 79.4µM* | -19.6% | -27.3% | 1.2% | /
CCOC(=O)c1cnc(-c2ccc(C(F)(F)F)cn2)[nH]c1=O | ? | 44.7µM* | -4.0% | 12.2% | 0.0% | /
CCc1ccc(CNC(=O)C2CCCN(c3nnc(C)c4c(C)n(-c5ccccc5)nc34)C2)cc1 (stereo unspecified) | / | 56.2µM* | -5.3% | / | -2.3% | /
C=CCn1c(SCC(=O)NC2CCCC2)nc2scc(-c3ccco3)c2c1=O | ? | 10µM* | -8.1% | -27.9%[46.1 µM] | -1.0% | 32.4%[38.3 µM]
